Calls of active or inactive are those of the source. Rule for the calls: active = hit-call score of the fitted dose curve at least 0.9, where 1 is the maximum; inactive = score below 0.9.
Legend:
[1] = CEETOX_H295R_PROG: CeeTox H295R High-throughput Steroidogenesis Assay for Progesterone (PROG) (AID 2283442); conditions: actives raise or lower the signal
How it was run: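 Progesterone read-out: HPLC-MS/MS on MTBE extracts of conditioned medium after 48 h chemical exposure of forskolin-primed (10 uM, 48 h) H295R cells. Gain or loss of signal was fitted relative to DMSO baseline.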

[2] = read-out: Tumor necrosis factor receptor superfamily member 6 (Homo sapiens) (UniProt P25445); assay: LTEA_HepaRG_FAS: Life Technologies and Expression Analysis (LTEA) Assay for Fas cell surface death receptor (FAS) using HepaRG (AID 2283447); conditions: mRNA level, 48 h; actives raise or lower the signal
How it was run: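 Differentiated HepaRG cells in serum-free induction medium were exposed 48 h to 8 half-log concentrations up to 100 uM in 0.5% DMSO, in duplicate. FAS mRNA was measured by qRT-PCR normalised to ACTB, GAPDH and POLR2A; bidirectional fit versus DMSO.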

[3] = read-out: Fatty acid synthase (Homo sapiens) (UniProt P49327); assay: LTEA_HepaRG_FASN: Life Technologies and Expression Analysis (LTEA) Assay for Fatty Acid Synthase (FASN) using HepaRG (AID 2283448); conditions: mRNA level, 48 h; actives raise or lower the signal
How it was run: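 FASN transcript measured by TaqMan qRT-PCR, normalised to three housekeeping genes, after 48 h chemical exposure of HepaRG cells. Eight-point half-log series from 100 uM in 0.5% DMSO, duplicates; gain or loss fitted against vehicle.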

[4] = read-out: Cyclin D2 (CCND2), CCND2 (gene 894); assay: LTEA_HepaRG_CCND2: Life Technologies and Expression Analysis (LTEA) Assay for Cyclin D2 (CCND2) using HepaRG (AID 2283449); conditions: mRNA level, 48 h; actives raise or lower the signal;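 note: CCND2 transcript measured by TaqMan qRT-PCR and normalised to three housekeeping genes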
How it was run: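 HepaRG, 48 h dosing, 8-pt half-log curve from 100 uM, 0.5% DMSO; duplicate wells. Readout: CCND2 transcript by microfluidic qRT-PCR, housekeeping-normalised; bidirectional fit vs DMSO baseline.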

[5] = read-out: Cyclin Dependent Kinase Inhibitor 1A (CDKN1A), CDKN1A (gene 1026); assay: LTEA_HepaRG_CDKN1A: Life Technologies and Expression Analysis (LTEA) Assay for Cyclin Dependent Kinase Inhibitor 1A (CDKN1A) using HepaRG (AID 2283450); conditions: mRNA level, 48 h; actives raise or lower the signal
How it was run: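 HepaRG, 48 h dosing, 8-pt half-log series from 100 uM top, 0.5% DMSO vehicle, duplicates. Readout: TaqMan qRT-PCR of CDKN1A transcript, housekeeping-normalized (ACTB, GAPDH, POLR2A). Up/down curve fit relative to DMSO.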

[6] = read-out: Cyclin D1 (CCND1), CCND1 (gene 595); assay: LTEA_HepaRG_CCND1: Life Technologies and Expression Analysis (LTEA) Assay for Cyclin D1 (CCND1) using HepaRG (AID 2283451); conditions: mRNA level, 48 h; actives raise or lower the signal
How it was run: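 qRT-PCR (Fluidigm 96.96 array) read-out of transcript level, housekeeping-normalized (ACTB/GAPDH/POLR2A). HepaRG cells, 48 h chemical exposure, 8-point half-log series from 100 uM, 0.5% DMSO vehicle; gain or loss relative to DMSO baseline.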

[7] = read-out: catalase (CAT), CAT (gene 847); assay: LTEA_HepaRG_CAT: Life Technologies and Expression Analysis (LTEA) Assay for catalase (CAT) using HepaRG (AID 2283452); conditions: mRNA level, 48 h; actives raise or lower the signal
How it was run: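 HepaRG cells in serum-free induction medium, 0.5% DMSO vehicle, exposed 48 h in duplicate over 8 half-log concentrations from 100 uM. CAT mRNA measured by qRT-PCR, normalized to ACTB, GAPDH, POLR2A; bidirectional fit versus DMSO.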

[8] = read-out: flavin-containing dimethylaniline monooxygenases 3 (FMO3), FMO3 (gene 2328); assay: LTEA_HepaRG_FMO3: Life Technologies and Expression Analysis (LTEA) Assay for flavin-containing dimethylaniline monooxygenases 3 (FMO3) using HepaRG (AID 2283453); conditions: mRNA level, 48 h; actives raise or lower the signal
How it was run: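 FMO3 transcript quantified by TaqMan qRT-PCR against three housekeeping genes after 48 h chemical exposure of HepaRG cells. Eight-point half-log series, top 100 uM, 0.5% DMSO vehicle; phenobarbital 1mM induction control; up- or down-regulation fitted.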

[9] = read-out: Cytochrome P450 (CYP1A1), CYP1A1 (gene 1543); assay: LTEA_HepaRG_CYP1A1: Life Technologies and Expression Analysis (LTEA) Assay for Cytochrome P450 (CYP1A1) using HepaRG (AID 2283454); conditions: mRNA level, 48 h; actives raise or lower the signal
How it was run: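 qRT-PCR read-out: CYP1A1 transcript normalized to three housekeeping genes, fitted bidirectionally against 0.5% DMSO vehicle baseline. Human HepaRG cells, 48 h chemical exposure, 8-point half-log series topping at 100 uM.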

[10] = read-out: CFLAR gene, CFLAR (gene 8837); assay: LTEA_HepaRG_CFLAR: Life Technologies and Expression Analysis (LTEA) Assay for CFLAR gene using HepaRG (AID 2283455); conditions: mRNA level, 48 h; actives raise or lower the signal
How it was run: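 qRT-PCR read-out (Fluidigm/TaqMan) of CFLAR mRNA, normalized to three housekeeping genes, in differentiated human HepaRG cells after 48 h chemical exposure; 8-point half-log series from 100 uM in 0.5% DMSO; bidirectional curve fitting versus DMSO.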

[11] = read-out: Forkhead box O1 (FOXO1), FOXO1 (gene 2308); assay: LTEA_HepaRG_FOXO1: Life Technologies and Expression Analysis (LTEA) Assay for Forkhead box O1 (FOXO1) using HepaRG (AID 2283456); conditions: mRNA level, 48 h; actives raise or lower the signal
How it was run: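 HepaRG, 48 h exposure, 8-pt half-log series from 100 uM in 0.5% DMSO, duplicates; Fluidigm qRT-PCR mRNA, housekeeping-normalised; bidirectional fit vs DMSO baseline.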

[12] = read-out: growth arrest and DNA damage 45 (GADD45A), GADD45A (gene 1647); assay: LTEA_HepaRG_GADD45A: Life Technologies and Expression Analysis (LTEA) Assay for growth arrest and DNA damage 45 (GADD45A) using HepaRG (AID 2283458); conditions: mRNA level, 48 h; actives raise or lower the signal
How it was run: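 GADD45A expression was measured by TaqMan qRT-PCR against three housekeeping genes (ACTB, GAPDH, POLR2A) after 48 h treatment of HepaRG cells. Eight-point half-log series up to 100 uM in 0.5% DMSO, run in duplicate.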

[13] = read-out: Forkhead box O3 (FOXO3), FOXO3 (gene 2309); assay: LTEA_HepaRG_FOXO3: Life Technologies and Expression Analysis (LTEA) Assay for Forkhead box O3 (FOXO3) using HepaRG (AID 2283459); conditions: mRNA level, 48 h; actives raise or lower the signal
How it was run: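 qRT-PCR readout of FOXO3 transcript, normalized to three housekeeping genes (ACTB, GAPDH, POLR2A); gain or loss fitted against 0.5% DMSO vehicle. HepaRG cells, 48 h chemical exposure, 8-point half-log series, top 100 uM.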

[14] = read-out: growth arrest and DNA damage 45 (GADD45B), GADD45B (gene 4616); assay: LTEA_HepaRG_GADD45B: Life Technologies and Expression Analysis (LTEA) Assay for growth arrest and DNA damage 45 (GADD45B) using HepaRG (AID 2283461); conditions: mRNA level, 48 h; actives raise or lower the signal
How it was run: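 qRT-PCR read-out (Fluidigm TaqMan, housekeeping-normalized) of mRNA change in human HepaRG cells after 48 h chemical exposure; 8-point curve, top 100 uM, half-log steps, 0.5% DMSO vehicle; gain or loss fitted relative to DMSO baseline.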

[15] = read-out: ABC Transporter (ABCC3), ABCC3 (gene 8714); assay: LTEA_HepaRG_ABCC3: Life Technologies and Expression Analysis (LTEA) Assay for ABC Transporter (ABCC3) using HepaRG (AID 2283462); conditions: mRNA level, 48 h; actives raise or lower the signal
How it was run: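 qRT-PCR read-out of ABCC3 transcript, normalized to three housekeeping genes (ACTB, GAPDH, POLR2A), after 48 h chemical exposure of human HepaRG cells. Eight half-log concentrations, highest 100 uM, in 0.5% DMSO; gain or loss fitted relative to DMSO baseline.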

[16] = read-out: ABC Transporter (ABCB11), ABCB11 (gene 8647); assay: LTEA_HepaRG_ABCB11: Life Technologies and Expression Analysis (LTEA) Assay for ABC Transporter (ABCB11) using HepaRG (AID 2283463); conditions: mRNA level, 48 h; actives raise or lower the signal
How it was run: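 HepaRG, 48 h exposure, 8-pt half-log CRC top 100 uM, 0.5% DMSO vehicle, duplicates. Readout: TaqMan qRT-PCR of ABCB11 mRNA, housekeeping-normalized (ACTB/GAPDH/POLR2A). Bidirectional fit vs DMSO baseline.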

[17] = read-out: ABC Transporter (ABCC2), ABCC2 (gene 1244); assay: LTEA_HepaRG_ABCC2: Life Technologies and Expression Analysis (LTEA) Assay for ABC Transporter (ABCC2) using HepaRG (AID 2283464); conditions: mRNA level, 48 h; actives raise or lower the signal
How it was run: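 qRT-PCR (TaqMan, Fluidigm array) read-out of ABCC2 mRNA, normalized to three housekeeping genes. Differentiated HepaRG cells were treated 48 h in serum-free induction medium with 8-point half-log series from 100 uM in 0.5% DMSO; curves fitted bidirectionally relative to DMSO.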

[18] = read-out: Broad substrate specificity ATP-binding cassette transporter ABCG2 (Homo sapiens) (UniProt Q9UNQ0); assay: LTEA_HepaRG_ABCG2: Life Technologies and Expression Analysis (LTEA) Assay for ABC Transporter (ABCG2) using HepaRG (AID 2283465); conditions: mRNA level, 48 h; actives raise or lower the signal
How it was run: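 HepaRG, 48 h exposure, 8-pt half-log series from 100 uM, 0.5% DMSO vehicle, duplicates. Readout: ABCG2 transcript by qRT-PCR (Fluidigm array), housekeeping-normalized; bidirectional curve fit relative to DMSO baseline.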

[19] = read-out: ABC Transporter (ABCB1), ABCB1 (gene 5243); assay: LTEA_HepaRG_ABCB1: Life Technologies and Expression Analysis (LTEA) Assay for ABC Transporter (ABCB1) using HepaRG (AID 2283460); conditions: mRNA level, 48 h; actives raise or lower the signal
How it was run: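 HepaRG, 48 h exposure, 8-pt half-log series from 100 uM, 0.5% DMSO vehicle, duplicates. Readout: ABCB1 transcript by Fluidigm TaqMan qRT-PCR, housekeeping-normalized; bidirectional curve fit vs DMSO baseline.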

Sequence of Broad substrate specificity ATP-binding cassette transporter ABCG2 (Homo sapiens) (Q9UNQ0 whole entry, looked up): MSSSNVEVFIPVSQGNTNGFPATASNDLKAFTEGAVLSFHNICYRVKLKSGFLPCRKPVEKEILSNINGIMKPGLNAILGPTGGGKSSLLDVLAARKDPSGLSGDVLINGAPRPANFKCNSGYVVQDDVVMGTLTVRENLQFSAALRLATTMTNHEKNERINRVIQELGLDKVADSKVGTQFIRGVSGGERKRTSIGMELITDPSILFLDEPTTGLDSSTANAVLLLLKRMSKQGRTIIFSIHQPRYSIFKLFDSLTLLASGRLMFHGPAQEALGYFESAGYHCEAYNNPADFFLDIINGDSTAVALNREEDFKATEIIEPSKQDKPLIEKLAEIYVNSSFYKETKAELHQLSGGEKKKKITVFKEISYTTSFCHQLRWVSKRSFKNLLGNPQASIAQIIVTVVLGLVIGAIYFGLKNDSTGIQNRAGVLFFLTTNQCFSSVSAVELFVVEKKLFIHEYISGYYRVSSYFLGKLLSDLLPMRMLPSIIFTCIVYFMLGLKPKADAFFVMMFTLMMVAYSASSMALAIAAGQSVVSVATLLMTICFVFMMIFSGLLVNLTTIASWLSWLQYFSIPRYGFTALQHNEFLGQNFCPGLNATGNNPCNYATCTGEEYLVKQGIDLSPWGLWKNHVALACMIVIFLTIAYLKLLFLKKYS
Sequence of Fatty acid synthase (Homo sapiens) (P49327 whole entry, looked up): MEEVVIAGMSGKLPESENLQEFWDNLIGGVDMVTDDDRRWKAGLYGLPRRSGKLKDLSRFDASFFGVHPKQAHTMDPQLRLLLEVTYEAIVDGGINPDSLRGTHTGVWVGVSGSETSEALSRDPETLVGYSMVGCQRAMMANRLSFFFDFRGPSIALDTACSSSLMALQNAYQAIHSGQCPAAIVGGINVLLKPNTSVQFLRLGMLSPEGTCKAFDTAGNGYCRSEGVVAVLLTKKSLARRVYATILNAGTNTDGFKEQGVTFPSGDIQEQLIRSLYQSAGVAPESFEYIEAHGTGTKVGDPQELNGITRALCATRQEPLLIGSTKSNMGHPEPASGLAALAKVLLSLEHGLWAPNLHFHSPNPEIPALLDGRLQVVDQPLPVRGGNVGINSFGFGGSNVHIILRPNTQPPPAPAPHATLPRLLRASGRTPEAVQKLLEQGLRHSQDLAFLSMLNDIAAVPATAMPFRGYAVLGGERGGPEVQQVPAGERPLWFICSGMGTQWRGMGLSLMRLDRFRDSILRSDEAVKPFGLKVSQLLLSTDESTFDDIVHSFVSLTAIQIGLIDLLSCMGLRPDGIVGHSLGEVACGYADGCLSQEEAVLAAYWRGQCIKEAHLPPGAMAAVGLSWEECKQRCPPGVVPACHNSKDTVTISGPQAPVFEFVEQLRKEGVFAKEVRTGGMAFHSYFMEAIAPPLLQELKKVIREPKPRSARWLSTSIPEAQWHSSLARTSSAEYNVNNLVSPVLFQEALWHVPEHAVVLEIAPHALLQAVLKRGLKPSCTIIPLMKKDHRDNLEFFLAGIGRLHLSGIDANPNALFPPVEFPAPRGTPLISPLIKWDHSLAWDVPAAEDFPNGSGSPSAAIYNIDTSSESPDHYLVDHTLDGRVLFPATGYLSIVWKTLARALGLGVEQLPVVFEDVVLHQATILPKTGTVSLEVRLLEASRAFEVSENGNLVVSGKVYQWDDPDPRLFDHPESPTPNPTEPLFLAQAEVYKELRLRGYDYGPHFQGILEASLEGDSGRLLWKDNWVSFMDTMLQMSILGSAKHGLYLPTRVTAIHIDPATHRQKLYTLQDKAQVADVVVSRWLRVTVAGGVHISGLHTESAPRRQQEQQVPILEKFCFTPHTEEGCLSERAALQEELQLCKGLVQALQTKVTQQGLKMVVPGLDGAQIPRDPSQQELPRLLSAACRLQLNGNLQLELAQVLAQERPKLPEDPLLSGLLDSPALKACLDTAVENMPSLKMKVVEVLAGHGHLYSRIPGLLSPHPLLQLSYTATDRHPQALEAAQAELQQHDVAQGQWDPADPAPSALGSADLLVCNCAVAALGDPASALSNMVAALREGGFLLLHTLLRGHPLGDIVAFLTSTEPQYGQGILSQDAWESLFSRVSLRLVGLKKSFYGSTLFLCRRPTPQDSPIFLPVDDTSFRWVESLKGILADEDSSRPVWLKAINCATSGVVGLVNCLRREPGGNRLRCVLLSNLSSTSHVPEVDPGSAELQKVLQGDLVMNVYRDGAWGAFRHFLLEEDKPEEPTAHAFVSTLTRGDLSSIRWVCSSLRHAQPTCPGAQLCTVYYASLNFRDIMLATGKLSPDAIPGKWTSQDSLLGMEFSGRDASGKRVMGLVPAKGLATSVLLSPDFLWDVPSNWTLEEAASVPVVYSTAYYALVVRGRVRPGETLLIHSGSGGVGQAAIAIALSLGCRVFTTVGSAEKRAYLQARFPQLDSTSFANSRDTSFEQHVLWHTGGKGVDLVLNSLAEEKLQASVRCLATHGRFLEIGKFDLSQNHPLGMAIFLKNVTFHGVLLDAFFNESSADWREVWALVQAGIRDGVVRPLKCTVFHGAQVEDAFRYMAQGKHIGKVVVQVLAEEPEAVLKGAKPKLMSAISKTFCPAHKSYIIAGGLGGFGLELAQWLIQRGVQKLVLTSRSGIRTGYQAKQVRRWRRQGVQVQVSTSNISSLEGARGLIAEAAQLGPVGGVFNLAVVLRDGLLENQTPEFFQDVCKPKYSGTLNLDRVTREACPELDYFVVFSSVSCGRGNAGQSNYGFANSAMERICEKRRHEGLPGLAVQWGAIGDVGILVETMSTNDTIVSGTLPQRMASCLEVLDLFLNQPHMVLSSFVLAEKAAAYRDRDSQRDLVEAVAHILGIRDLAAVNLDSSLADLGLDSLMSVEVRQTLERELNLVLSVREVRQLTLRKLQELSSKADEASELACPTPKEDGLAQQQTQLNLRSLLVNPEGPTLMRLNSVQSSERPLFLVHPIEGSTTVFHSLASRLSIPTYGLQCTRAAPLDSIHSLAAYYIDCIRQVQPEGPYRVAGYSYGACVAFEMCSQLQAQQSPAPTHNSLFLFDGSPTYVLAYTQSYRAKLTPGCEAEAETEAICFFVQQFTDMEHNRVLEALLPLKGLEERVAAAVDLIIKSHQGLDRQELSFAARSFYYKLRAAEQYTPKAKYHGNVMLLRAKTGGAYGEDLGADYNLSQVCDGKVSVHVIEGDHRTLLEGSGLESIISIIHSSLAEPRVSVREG

Row | Compound | outcome [1] | outcome [2] | outcome [3] | outcome [4] | outcome [5] | outcome [6] | outcome [7] | outcome [8] | AC50 [9] | outcome [10] | outcome [11] | outcome [12] | outcome [13] | outcome [14] | outcome [15] | outcome [16] | outcome [17] | AC50 [18] | outcome [19] | outcome [18]
1 | Cc1c(COC(=O)[C@@H]2[C@H](/C=C(\Cl)C(F)(F)F)C2(C)C)cccc1-c1ccccc1 | inactive | inactive | inactive | inactive | inactive | inactive | inactive | inactive | 33.6 µM (active) | inactive | inactive | inactive | inactive | inactive | inactive | inactive | inactive | 50 µM (active) | – | –
2 | Clc1nc(Cl)nc(Nc2ccccc2Cl)n1 | inactive | inactive | inactive | inactive | inactive | inactive | inactive | inactive | 25.5 µM (active) | – | inactive | inactive | – | inactive | inactive | inactive | inactive | – | inactive | inactive
3 | Nc1cnn(-c2ccccc2)c(=O)c1Cl | inactive | inactive | inactive | inactive | inactive | inactive | inactive | inactive | 71.7 µM (active) | inactive | inactive | inactive | inactive | – | inactive | inactive | inactive | – | inactive | inactive
